Tests used:
[1] = system: Human papillomavirus type 1a protein E7 (residues 44-93); test: HPV1a E7 fragment binders on microarrays, primary screen, biochemical, small-molecule microarray, residues 44-93, 635 nm fluorescence (AID 1108); conditions: small-molecule microarray binding, fluorescence 635 nm; higher = more signal;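 also: E7 fragment applied at 1 µg/mL in TBST for 1 h at 4 C; score combines spot fluorescence with its signal to noise ratio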
[2] = modulators of HCV replicon luciferase signal, primary screen, HCV replication inhibitor project, Huh7 cells, luciferase reporter (AID 1109); conditions: 48 h, higher = more signal;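 also: huh7 hepatoma cells harbouring a luciferase neomycin HCV replicon reporter; luciferase luminescence as measure of HCV replicon replication; test concentration not given here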
[3] = target: Left-right determination factor 2 (Homo sapiens) (UniProt O00292); test: LEFTY2 binders on small-molecule microarrays, primary screen, biochemical, small-molecule microarray, 635 nm fluorescence scan (AID 1110); conditions: LEFTY2 binding, higher = more signal
[4] = target: Calmodulin-1 (Homo sapiens) (UniProt P0DP23); test: CALM1 binders on microarrays, EGTA buffer, profiling panel, biochemical, small-molecule microarray, Cy5-labelled CALM1 (AID 1111); conditions: Cy5-CALM1 binding fluorescence, higher = more signal;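 also: labelled calmodulin applied in Tris saline Tween buffer holding calcium plus EGTA and DTT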
[5] = target: Calmodulin-1 (Homo sapiens) (UniProt P0DP23); test: calcium-bound CALM1 binders on microarrays, profiling panel, artefact control for SMM control-protein annotation, biochemical, small-molecule microarray, Cy5-labelled CALM1, plus calcium (AID 1112); conditions: Cy5-CALM1 binding fluorescence, higher = more signal;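 also: score merges spot fluorescence with signal to noise from triplicate slides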
[6] = small-molecule microarray binders of probe aWnt5a, primary screen, biochemical, biotinylated probe, 635/667 nm fluorescence (AID 1113); conditions: higher = more signal;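 also: score merges 667 nm fluorescence intensity with signal-to-noise per printed feature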
[7] = small-molecule microarray binders of probe aShh, primary screen, biochemical, biotinylated probe, 635/667 nm fluorescence (AID 1114); conditions: higher = more signal;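 also: probe is biotin-labelled aShh protein from a stem cell growth factor screen; measures binding of labelled protein to compounds printed on the slide; score merges feature fluorescence at 667 nm with signal-to-noise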
[8] = small-molecule microarray binders of probe aNog, primary screen, biochemical, biotinylated probe, 635/667 nm fluorescence (AID 1115); conditions: higher = more signal;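 also: probe is biotinylated aNog protein used at 0.15 µg/mL for 1 h at 4 C; z-score combines 667 nm fluorescence of each spot with its signal to noise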
[9] = target: Torsin-1A-interacting protein 1 (Homo sapiens) (UniProt Q5JTV8); test: LAP1 binders from COS7 cell lysate, primary screen, small-molecule microarray, 635/667 nm fluorescence (AID 1116); conditions: COS7-hLAP1 lysate binding, 635 nm fluorescence, higher = more signal
[10] = target: Alpha-bungarotoxin (Bungarus multicinctus) (UniProt P60615); test: alpha-bungarotoxin binders on microarray, profiling panel, artefact control for SMM control protein annotation, biochemical, small-molecule microarray, Alexa647 label, 635/667 nm fluorescence (AID 1117); conditions: alpha-BTX-A647 binding fluorescence, higher = more signal
Sequence of Alpha-bungarotoxin (Bungarus multicinctus) (P60615 whole entry, looked up): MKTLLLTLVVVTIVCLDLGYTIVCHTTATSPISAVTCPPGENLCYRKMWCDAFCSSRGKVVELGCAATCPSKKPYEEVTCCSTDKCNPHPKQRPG

Sequence of Left-right determination factor 2 (Homo sapiens) (O00292 whole entry, looked up): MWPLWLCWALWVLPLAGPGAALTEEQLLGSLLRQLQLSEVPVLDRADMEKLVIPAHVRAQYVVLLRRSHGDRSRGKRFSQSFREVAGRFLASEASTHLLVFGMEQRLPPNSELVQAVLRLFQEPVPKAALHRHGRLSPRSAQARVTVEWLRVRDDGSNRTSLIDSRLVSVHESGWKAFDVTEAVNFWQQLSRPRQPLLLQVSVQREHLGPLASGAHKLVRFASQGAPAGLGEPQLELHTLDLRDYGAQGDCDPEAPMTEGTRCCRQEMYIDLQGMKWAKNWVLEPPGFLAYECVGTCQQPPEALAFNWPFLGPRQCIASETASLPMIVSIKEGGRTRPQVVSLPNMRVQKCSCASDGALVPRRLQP
Sequence of Torsin-1A-interacting protein 1 (Homo sapiens) (Q5JTV8 whole entry, looked up): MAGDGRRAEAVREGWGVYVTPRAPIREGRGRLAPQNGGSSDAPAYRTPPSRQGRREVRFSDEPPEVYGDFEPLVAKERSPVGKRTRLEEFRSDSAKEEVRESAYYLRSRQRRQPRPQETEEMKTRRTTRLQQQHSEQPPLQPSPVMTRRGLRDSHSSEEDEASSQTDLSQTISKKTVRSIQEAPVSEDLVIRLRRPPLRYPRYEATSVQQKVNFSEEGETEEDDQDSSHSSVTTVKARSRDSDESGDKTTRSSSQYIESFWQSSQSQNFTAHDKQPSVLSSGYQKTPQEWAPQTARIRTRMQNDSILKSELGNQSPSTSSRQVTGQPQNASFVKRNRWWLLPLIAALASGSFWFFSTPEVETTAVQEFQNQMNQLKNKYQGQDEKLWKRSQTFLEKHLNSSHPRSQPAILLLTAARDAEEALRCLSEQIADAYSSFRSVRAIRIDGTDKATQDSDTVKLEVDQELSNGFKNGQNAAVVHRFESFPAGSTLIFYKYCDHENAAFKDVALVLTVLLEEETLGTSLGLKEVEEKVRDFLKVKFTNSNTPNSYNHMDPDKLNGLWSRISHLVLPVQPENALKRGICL

Compound	composite z-score [1]	z-score [2]	composite z-score [3]	composite z-score [4]	composite z-score [5]	composite z-score [6]	composite z-score [7]	composite z-score [8]	composite z-score [9]	composite z-score [10]
C=CC[C@@]1(C(=O)O)N=C(c2ccc(OCCCO)cc2)O[C@@H]1c1ccccc1	1.35	0.0165	-1.5	-0.815	-1.41	0.499	0.265	2.02	4.53	2.51
COCCOC(=O)N1C(=O)[C@@]2(c3cc(C#CC4(O)CCCCCC4)ccc31)[C@H](C(N)=O)[C@H]1C(=O)O[C@H](c3ccccc3)[C@H](c3ccccc3)N1[C@@H]2c1ccccc1OCCO	1.38	-3.3	0.339	-0.0545	-0.0174	-0.0758	-0.223	-0.531	0.529	1.01
COc1ccc(C#Cc2ccc3c(c2)[C@]2(C(=O)N3)[C@H](C(=O)N3CCc4cc(OC)c(OC)cc4C3)[C@H]3C(=O)O[C@H](c4ccccc4)[C@H](c4ccccc4)N3[C@@H]2c2ccc(O)cc2)cc1	1.38	-1.21	0.388	1.22	0.06	-0.122	-0.0243	0.272	0.0204	1.04
C=CC[C@]12N=C(c3ccc(OCCCO)cc3)O[C@H]1c1ccccc1N(C)C2=O	0.871	-1.57	0.0374	0.287	-0.274	0.0169	0.287	1.99	1.41	0.707
O=C(N1CCCCC1)[C@@]1(Cc2ccccc2)COC(c2ccc(OCCCO)cc2)=N1	0.242	-1.98	-0.462	2.02	1.23	0.113	0.253	0.293	0.996	1.83
CC(C)(C)OC(=O)CC[C@]1(C(=O)NCCN2CCOCC2)N=C(c2ccc(OCCCO)cc2)O[C@H]1c1ccccc1	1.18	0.0186	-0.103	1.78	0.598	-0.0203	-0.153	0.593	-0.299	1.57
COCCOC(=O)N1C(=O)[C@@]2(c3cc(C#CC4(O)CCCCCC4)ccc31)[C@H](C(N)=O)[C@H]1C(=O)O[C@H](c3ccccc3)[C@H](c3ccccc3)N1[C@@H]2c1ccc(O)cc1	1.4	-1.39	0.556	0.36	-0.471	-0.0203	-0.206	0.225	0.0793	0.74
CC1CC/C=C\[C@H]2OC34C=CCN(C(C)C)C(=O)[C@H]3N(CCCCCO)C(=O)[C@@H]4C2C(=O)O1 (stereo not given in full)	-0.806	0.205	-2.15	-0.329	0.446	-0.178	-0.206	0.179	-0.753	-1.36
O=C1O[C@@H](c2ccccc2)[C@@H](c2ccccc2)N2[C@@H](c3ccccc3OCCO)[C@]3(C(=O)Nc4ccc(C#CC5=CCCCC5)cc43)[C@@H](C(=O)NC[C@H](O)c3ccccc3)[C@H]12	1.35	-3.33	0.556	1.08	0.0728	0.0388	-0.0709	0.0483	0.519	1.31
Cc1ccc(S[C@]2(C(=O)NCc3ccccc3)CC(=O)N(C(C)C)[C@@H]2c2ccc(CO)cc2I)cc1	1.34	-1.52	-1.26	0.436	0.475	-0.243	-0.229	0.962	0.877	-0.613
COCCOC(=O)N1C(=O)[C@@]2(c3cc(C#CC4=CCCCC4)ccc31)[C@H](c1ccccc1OCCO)N1[C@H](c3ccccc3)[C@H](c3ccccc3)OC(=O)[C@H]1[C@@H]2C(=O)N1CCc2cc(OC)c(OC)cc2C1	1.33	-1.81	0.336	-0.141	-0.383	-0.121	-0.176	-0.008	0.336	0.761
COc1ccc([Si](C)(C)[C@H]2[C@H](CCn3cc([C@H](O)c4ccccc4)nn3)O[C@@]3(C(=O)N(Cc4ccc(N5CCOC5=O)cc4)c4ccccc43)[C@@H]2C)cc1	-0.873	-2.21	-0.849	0.287	0.481	-0.176	-0.138	-0.1	-0.833	-0.374
CCOC(=O)C1=CC[C@@H](c2cc(Cl)ccc2Cl)N(S(=O)(=O)c2ccc(C)cc2)[C@H]1c1ccc(OC)cc1	-0.157	-2.23	-0.658	0.379	0.379	0.374	0.898	-0.412	0.417	-0.369
Cc1ccc(F)cc1S(=O)(=O)N[C@@H]1CCN(Cc2ccc(OC(C)C)cc2)C1	-1.22	-3.58	0.2	-0.892	-1.14	-0.103	-0.153	0.0771	0.224	-0.688

Source: PubChem BioAssay
